Results published in PubChem BioAssay AID2459 (The Scripps Research Institute Molecular Screening Center, 2010).
The other results are listed elsewhere or left out. A number with no mark means an inactive call. Calls of active or inactive are those of the source.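 The calls were made as follows: active = average inhibition across triplicates above the hit cutoff set in the primary screen (cut at about 32% in these data); inactive = the rest.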

Biological target: Female germline-specific tumor suppressor gld-1 (Caenorhabditis elegans) (UniProt Q17339)
Assay: C. elegans GLD-1 RNA interaction blockers – biochemical, fluorescence polarization, triplicate, confirmation (AID 2459);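 also: 0% = GLD-1 with RNA probe and DMSO and 100% = wells lacking GLD-1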
Conditions: GLD-1/FL-TGE RNA fluorescence polarization, at 5.96 µM, active compounds read high

Chain of Female germline-specific tumor suppressor gld-1 (Caenorhabditis elegans) (Q17339 whole entry, looked up): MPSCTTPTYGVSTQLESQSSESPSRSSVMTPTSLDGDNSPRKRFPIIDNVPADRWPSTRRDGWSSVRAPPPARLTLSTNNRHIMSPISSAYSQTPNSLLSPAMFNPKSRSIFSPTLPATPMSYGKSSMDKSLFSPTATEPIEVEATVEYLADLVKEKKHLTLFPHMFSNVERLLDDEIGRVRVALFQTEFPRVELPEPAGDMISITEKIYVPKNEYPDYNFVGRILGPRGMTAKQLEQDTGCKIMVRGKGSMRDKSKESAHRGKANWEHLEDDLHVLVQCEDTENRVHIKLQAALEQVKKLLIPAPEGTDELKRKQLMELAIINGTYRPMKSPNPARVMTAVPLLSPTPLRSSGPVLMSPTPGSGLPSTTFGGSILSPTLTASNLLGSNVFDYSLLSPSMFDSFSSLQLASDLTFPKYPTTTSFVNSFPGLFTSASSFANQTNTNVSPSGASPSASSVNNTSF

Row | SMILES | inhibition
1 | COc1cc([C@H](Cc2ccccc2)NC(C)=O)oc(=O)c1 | 25.8%
2 | C=C1CCN([C@@H](Cc2ccccc2)C(=O)N2CCOCC2)S(=O)(=O)c2ccccc21 | -0.33%
3 | COc1cc(C(=O)NCc2ccc3c(c2)cc(C)n3C)cc(OC)c1OC | 5.96%
4 | CN(C)c1ccc(Nc2c3c4c(cccc4n(C)c2=O)C(=O)c2ccccc2-3)cc1 | 63.3% (active)
5 | COC(=O)CCCC1=CC2=CC(=O)C(C)(OC(=O)c3cccs3)C(=O)C2=CN1c1cccc(C#N)c1 (stereo not given) | 8.48%
6 | COc1ccc(-c2nc(CS(=O)CC(=O)NCc3ccccn3)c(C)o2)cc1 (stereo not given) | 61.1% (active)
7 | O=c1[nH]cccc1-c1nc2ccccc2n1Cc1ccc(Cl)cc1 | -6.98%
8 | O=C1c2ccccc2C(=O)c2c1cccc2N1CCN(CCO)CC1 | 16.5%
9 | COCCOC(=O)c1sc(=S)n(CCOC)c1N | 47.7% (active)
10 | Cc1ccc(C)c(S(=O)(=O)N2CCN(C(=O)Nc3ccccc3)CC2)c1 | 2.41%
11 | Cc1ccc(/C=N/NC(=O)COc2ccccc2-c2ccccc2)cc1 | -5.49%
12 | N#CC1=C(N)C(C#N)(C#N)[C@H](c2ccsc2)[C@H]2COCC=C12 | 7.34%
13 | COC(=O)c1sc(NC(=S)NC(=O)c2ccc(C)cc2)nc1C | -1.92%
14 | Cc1cc2ccccc2n1CCC(=O)O | 10.1%
15 | CN(CCOc1ccccc1)C(=O)c1cc(-c2ccco2)nc2ccccc12 | -3.07%
16 | Oc1ccc2ccccc2c1N=Nc1nccs1 | 8.17%
17 | CCCn1c(C2CCCN2c2nc(-c3ccc(C)cc3)cs2)nc2cc(Cl)c(N3CCCCC3)cc21 (stereo not given) | -4.07%
18 | CCCN(CC(=O)Nc1ccccc1OC)C(=O)CCC(=O)c1ccc(F)cc1 | -0.97%
19 | COC(=O)c1cc(CNC(=O)CC(C)c2ccccc2)ccc1OC (stereo not given) | -6.47%
20 | CCOc1ccc2nc(N3CCCN(C(=O)Nc4ccccc4C)CC3)c(C#N)cc2c1 | 52.2% (active)
21 | COc1ccc2[nH]c(C)c(CCN(Cc3cccs3)C(=S)Nc3ccccc3OC)c2c1 | -3.16%
22 | CC1CC(C)CN(S(=O)(=O)c2cccc(C(=O)N3C(=O)c4cccc(N)c4C3=O)c2)C1 (stereo not given) | 1.78%
23 | CNC(=S)NNC(=O)c1oc2nc(-c3ccccc3)cc(-c3ccco3)c2c1N | -4.28%
24 | O=C1c2ccccc2-c2ncnc3c(N4CCOCC4)cc(N4CCOCC4)c1c23 | -4.23%
25 | Cc1ccccc1Nc1nc(N)nc(CSc2nnc3ccccn23)n1 | -3.26%
26 | CCOc1cc(C2C(C(=O)OC)=CN(C3CCCC3)C=C2C(=O)OC)cc(Br)c1O | 31.8% (active)
27 | COc1ccc(Nc2ccc([N+](=O)[O-])cn2)cn1 | 18.7%
28 | CC(NC(=O)CSc1nc2c(cc1C#N)CN(C)CC2)c1ccccc1 (stereo not given) | -6.45%
29 | O=c1[nH]c(=O)c2nc3ccccc3nc2[nH]1 | 101% (active)
30 | N#C/C(=C(\O)C(F)(F)F)c1nnc2n1CCCCC2 | -8.93%
